Test results as given in PubChem BioAssay (Tox21).
Several values for one entry are separate records, joined by “and”; a condition that tells them apart may be missing. Equal values may be shown once. Records with an inconclusive call do not appear. Where a call stands in place of a potency, no number is given. Some structures have more than one record in an assay (separate samples or runs), and their calls can disagree. Activity calls are given as the source filed them. Unless noted, the call rests on the fitted dose curve; in most records, active means well fitted curve in the direction sought with a large enough effect in the repeat runs; inconclusive means weak or mixed curves; inactive means no such curve, though single readings can be large; an effect the other way counts as inactive or inconclusive.

How the values were obtained:
[1] = biological target: Aryl hydrocarbon receptor (Homo sapiens) (UniProt P35869); test: qHTS assay to identify small molecule that activate the aryl hydrocarbon receptor (AhR) signaling pathway (AID 743085); further: nearly all actives have a fitted effect of over 15% in size; further: potency means the concentration at half of the fitted maximal effect;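 on activation: HG2L7.5c1 human HepG2 liver cells with stably integrated DRE-driven firefly reporter; series mostly up to about 70 µM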
Procedure, shortened: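 AhR agonist activity is inferred from enhanced light output of a DRE-controlled firefly luciferase reporter in HepG2 cells, measured with ONE-Glo following 24 h treatment at 37C.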

[2] = qHTS assay to identify small molecule that activate the aryl hydrocarbon receptor (AhR) signaling pathway - cell viability counter screen (AID 743086);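 further: HepG2 liver cells carrying the AhR DRE luciferase reporter; series mostly up to about 70 µM; nearly all actives have a fitted effect of over 45% in size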
Procedure, shortened: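 Cytotoxicity counter screen: CellTiter-Fluor signal (30 min, 37 C) in 4000 HepG2 cells/well carrying the DRE-luciferase reporter, following 24 h compound exposure at 37 C.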

[3] = biological target: Peroxisome proliferator-activated receptor gamma (Homo sapiens) (UniProt P37231); test: qHTS assay to identify small molecule agonists of the peroxisome proliferator-activated receptor gamma (PPARg) signaling pathway (AID 743094; active means well fitted activation curve with a large enough effect in the signal ratio in the repeat runs, not every such curve was filed as active; the % refers to the signal ratio)
Procedure, shortened: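 Quantitative HTS agonist mode: stable HEK293H line with UAS-beta-lactamase reporter under PPARg control, 17 h compound exposure at 37C, fluorescence after 1 h FRET substrate loading at room temperature.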

[4] = biological target: Peroxisome proliferator-activated receptor gamma (Homo sapiens) (UniProt P37231); test: qHTS assay to identify small molecule antagonists of the peroxisome proliferator-activated receptor gamma (PPARg) signaling pathway (AID 743191; calls by dose curve; further: series mostly up to about 63 µM; nearly all actives have a fitted effect of over 30% in size)
Procedure, shortened: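 Beta-lactamase reporter under UAS control in HEK293H PPARg-bla cells; compound treatment 17 h at 37C. Read-out: fluorescence intensity after 1 h room-temperature incubation with LiveBLAzer B/G FRET substrate.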

[5] = qHTS assay for small molecule agonists of the antioxidant response element (ARE) signaling pathway (AID 743202; active means well fitted activation curve with a large enough effect in the signal ratio in the repeat runs, not every such curve was filed as active; the % refers to the signal ratio; further: potency means the concentration at half of the fitted maximal effect)
Procedure, shortened: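 An ARE-responsive beta-lactamase gene stably integrated in HepG2 cells serves as reporter. After 5 h plating and 16 h compound incubation at 37 C, fluorescence of the B/G FRET substrate was measured.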

[6] = qHTS assay for small molecule agonists of the antioxidant response element (ARE) signaling pathway - cell viability counter screen (AID 743203; calls by dose curve; further: nearly all actives have a fitted effect of over 55% in size)
Procedure, shortened: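 Seeded at 2,000 cells/well, ARE-bla HepG2 cells were incubated 5 hrs before compound addition. After 16 hrs of treatment at 37C with 5% CO2, CellTiter-Glo reagent was added and luminescence read 30 min later.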

[7] = qHTS assay for small molecule activators of the heat shock response signaling pathway - cell viability counter screen (AID 743209); further: nearly all actives have a fitted effect of over 50% in size
Procedure, shortened: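 First, HSE-bla HeLa cells were seeded at 1500 cells/well and kept overnight at 37 C. Next, compounds were pinned in and incubated 5 h. After the FRET substrate step, CellTiter-Glo was added and luminescence read 30 min later.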

[8] = qHTS assay to identify small molecule agonists of the peroxisome proliferator-activated receptor delta (PPARd) signaling pathway - cell viability counter screen (AID 743211); further: nearly all actives have a fitted effect of over 55% in size
Procedure, shortened: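 qHTS cell viability: PPARd-bla HEK293H; 17 h cpd, 37C; CellTiter-Glo, luminescence at 30 min RT.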

[9] = biological target: Peroxisome proliferator-activated receptor delta (Homo sapiens) (UniProt Q03181); test: qHTS assay to identify small molecule agonists of the peroxisome proliferator-activated receptor delta (PPARd) signaling pathway (AID 743212; calls by dose curve)
Procedure, shortened: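 HEK293H UAS-bla reporter cells, human PPARd system; compounds delivered in DMSO after 5 h plating, then at 37 C. Beta-lactamase FRET read, 2 h RT substrate step.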

[10] = qHTS assay to identify small molecule antagonists of the peroxisome proliferator-activated receptor delta (PPARd) signaling pathway - cell viability counter screen (AID 743213); further: nearly all actives have a fitted effect of over 50% in size
Procedure, shortened: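 Agonist-stimulated (L165041, 300 nM final) HEK293H PPARd UAS-bla cells are exposed to compounds for 17 h at 37 C, and ATP-based luminescence (CellTiter-Glo) from the same wells reports cytotoxicity.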

[11] = biological target: Peroxisome proliferator-activated receptor delta (Homo sapiens) (UniProt Q03181); test: qHTS assay to identify small molecule antagonists of the peroxisome proliferator-activated receptor delta (PPARd) signaling pathway (AID 743215; active means well fitted inhibition curve with a large enough effect in the signal ratio in the repeat runs, not every such curve was filed as active; the % refers to the signal ratio; further: potency means the concentration at half of the fitted maximal effect)
Procedure, shortened: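 Inhibition of L165041-driven (300 nM final) PPARd signaling is scored in HEK293H UAS-bla cells. Exposure lasts 17 h at 37 C; beta-lactamase activity is then read by FRET substrate fluorescence after 2 h at room temperature.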

[12] = qHTS assay to identify small molecule agonists of the farnesoid-X-receptor (FXR) signaling pathway - cell viability counter screen (AID 743218); further: nearly all actives have a fitted effect of over 45% in size
Procedure, shortened: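 Cytotoxicity counter-screen run in parallel, same wells: FXR-UAS-bla HEK 293T cells dosed 16 h at 37 C, viability read by CellTiter-Glo luminescence after 30 min at room temperature.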

[13] = qHTS assay to identify small molecule antagonists of the farnesoid-X-receptor (FXR) signaling pathway - cell viability counter screen (AID 743221; active means well fitted cell-killing curve with a large enough effect in the repeat runs, not every such curve was filed as active; further: nearly all actives have a fitted effect of over 50% in size)
Procedure, shortened: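 After a 5 h settling period, FXR-bla HEK 293T cells receive compound and chenodeoxycholic acid (50 uM final) and incubate 16 h at 37 C; CellTiter-Glo luminescence, read after 30 min at room temperature, reports cell viability.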

[14] = qHTS assay to identify small molecule agonists of the vitamin D receptor (VDR) signaling pathway - cell viability counter screen (AID 743224); further: series mostly up to about 63 µM; nearly all actives have a fitted effect of over 50% in size
Procedure, shortened: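 Viability is measured in the same wells as the VDR-bla reporter assay: after 16 h compound treatment and 2 h substrate loading, CellTiter-Glo is added and luminescence read 30 min later.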

[15] = qHTS assay for small molecule activators of the heat shock response signaling pathway (AID 743210; active means well fitted activation curve with a large enough effect in the signal ratio in the repeat runs, with a control signal flat, not every such curve was filed as active; the % refers to the signal ratio;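 further: HeLa cells with beta-lactamase reporter driven by heat shock elements; series mostly up to about 63 µM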)
Procedure, shortened: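 In HSE-bla HeLa cells, 5 h compound incubation (37 C) precedes addition of LiveBLAzer B/G substrate; after 2.5 h at room temperature, fluorescence intensity indicates reporter induction.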

[16] = biological target: Vitamin D3 receptor (Homo sapiens) (UniProt P11473); test: qHTS assay to identify small molecule agonists of the vitamin D receptor (VDR) signaling pathway (AID 743222; calls by dose curve)
Procedure, shortened: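 Quantitative HTS agonist-mode screen: compounds in DMSO were pin-transferred onto VDR-bla cells and incubated 16 h at 37C, 5% CO2. Reporter activity was detected with LiveBLAzer B/G FRET substrate after 2 h at room temperature.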

[17] = biological target: Vitamin D3 receptor (Homo sapiens) (UniProt P11473); test: qHTS assay to identify small molecule antagonists of the vitamin D receptor (VDR) signaling pathway (AID 743223; active means well fitted inhibition curve with a large enough effect in the signal ratio in the repeat runs, not every such curve was filed as active; the % refers to the signal ratio)
Procedure, shortened: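 Reporter line VDR-bla; stimulus 1alpha,25-(OH)2 vitamin D3, 3 nM final; compound co-addition, 16 h 37C/5% CO2; LiveBLAzer B/G substrate 2 h RT; fluorescence intensity.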

[18] = qHTS assay to identify small molecule antagonists of the peroxisome proliferator-activated receptor gamma (PPARg) signaling pathway - cell viability counter screen (AID 743194); further: nearly all actives have a fitted effect of over 55% in size
Procedure, shortened: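 Viability was measured as CellTiter-Glo luminescence in GeneBLAzer PPARg UAS-bla HEK293H cells. These cells had been exposed 17 h at 37 C to compounds together with rosiglitazone at 50 nM final, with the beta-lactamase readout taken in the same wells.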

[19] = biological target: Bile acid receptor (Homo sapiens) (UniProt Q96RI1); test: qHTS assay to identify small molecule antagonists of the farnesoid-X-receptor (FXR) signaling pathway (AID 743217; active means well fitted inhibition curve with a large enough effect in the signal ratio in the repeat runs, not every such curve was filed as active; the % refers to the signal ratio)
Procedure, shortened: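 Antagonist mode against 50 uM (final) chenodeoxycholic acid stimulation in FXR-bla HEK 293T cells, 16 h at 37 °C. Inhibition detected as reduced beta-lactamase activity via LiveBLAzer B/G FRET fluorescence after 2 h at room temperature.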

[20] = biological target: Bile acid receptor (Homo sapiens) (UniProt Q96RI1); test: qHTS assay to identify small molecule agonists of the farnesoid-X-receptor (FXR) signaling pathway (AID 743220; active means well fitted activation curve with a large enough effect in the signal ratio in the repeat runs, not every such curve was filed as active; the % refers to the signal ratio)
Procedure, shortened: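 Beta-lactamase reporter under UAS control in GeneBLAzer FXR HEK 293T cells (5000/well) measured with LiveBLAzer FRET substrate after 2 h at room temperature. Compound exposure lasted 16 h at 37C.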

Chain of Aryl hydrocarbon receptor (Homo sapiens) (P35869 whole entry, looked up): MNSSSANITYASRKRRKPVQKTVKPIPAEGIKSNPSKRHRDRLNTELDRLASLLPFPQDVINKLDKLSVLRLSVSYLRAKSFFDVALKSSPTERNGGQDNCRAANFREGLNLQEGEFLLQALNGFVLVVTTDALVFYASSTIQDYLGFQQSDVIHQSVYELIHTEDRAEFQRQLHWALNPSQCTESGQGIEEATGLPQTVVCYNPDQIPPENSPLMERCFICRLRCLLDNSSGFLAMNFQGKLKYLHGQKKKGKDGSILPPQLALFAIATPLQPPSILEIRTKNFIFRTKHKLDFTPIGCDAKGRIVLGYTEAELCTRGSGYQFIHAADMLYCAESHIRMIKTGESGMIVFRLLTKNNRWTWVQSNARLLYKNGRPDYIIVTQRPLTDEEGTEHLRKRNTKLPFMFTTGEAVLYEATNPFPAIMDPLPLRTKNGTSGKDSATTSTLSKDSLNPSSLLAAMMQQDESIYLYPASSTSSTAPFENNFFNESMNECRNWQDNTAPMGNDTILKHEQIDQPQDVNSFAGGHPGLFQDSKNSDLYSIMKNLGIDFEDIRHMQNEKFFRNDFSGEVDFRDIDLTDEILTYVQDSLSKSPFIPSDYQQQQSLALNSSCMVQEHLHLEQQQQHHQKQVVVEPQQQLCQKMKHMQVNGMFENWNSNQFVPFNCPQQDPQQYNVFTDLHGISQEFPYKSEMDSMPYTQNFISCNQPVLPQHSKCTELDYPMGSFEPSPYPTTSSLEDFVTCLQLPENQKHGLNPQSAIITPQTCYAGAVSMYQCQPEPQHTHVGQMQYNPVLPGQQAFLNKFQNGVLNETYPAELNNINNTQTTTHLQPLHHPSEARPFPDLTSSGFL
Chain of Peroxisome proliferator-activated receptor gamma (Homo sapiens) (P37231 whole entry, looked up): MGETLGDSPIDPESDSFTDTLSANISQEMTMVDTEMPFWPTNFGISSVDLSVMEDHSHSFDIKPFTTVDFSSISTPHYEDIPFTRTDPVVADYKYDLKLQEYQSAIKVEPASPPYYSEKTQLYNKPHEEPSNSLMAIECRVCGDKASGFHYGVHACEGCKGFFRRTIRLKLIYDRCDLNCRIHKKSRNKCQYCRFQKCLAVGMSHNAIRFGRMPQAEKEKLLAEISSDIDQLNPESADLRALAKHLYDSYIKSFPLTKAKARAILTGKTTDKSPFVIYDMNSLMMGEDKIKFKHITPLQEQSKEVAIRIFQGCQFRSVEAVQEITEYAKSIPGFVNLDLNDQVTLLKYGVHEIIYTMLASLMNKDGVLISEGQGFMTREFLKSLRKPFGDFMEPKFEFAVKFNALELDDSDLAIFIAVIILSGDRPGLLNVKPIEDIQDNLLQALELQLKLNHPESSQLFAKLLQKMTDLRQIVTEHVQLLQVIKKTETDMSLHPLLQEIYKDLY
Chain of Vitamin D3 receptor (Homo sapiens) (P11473 whole entry, looked up): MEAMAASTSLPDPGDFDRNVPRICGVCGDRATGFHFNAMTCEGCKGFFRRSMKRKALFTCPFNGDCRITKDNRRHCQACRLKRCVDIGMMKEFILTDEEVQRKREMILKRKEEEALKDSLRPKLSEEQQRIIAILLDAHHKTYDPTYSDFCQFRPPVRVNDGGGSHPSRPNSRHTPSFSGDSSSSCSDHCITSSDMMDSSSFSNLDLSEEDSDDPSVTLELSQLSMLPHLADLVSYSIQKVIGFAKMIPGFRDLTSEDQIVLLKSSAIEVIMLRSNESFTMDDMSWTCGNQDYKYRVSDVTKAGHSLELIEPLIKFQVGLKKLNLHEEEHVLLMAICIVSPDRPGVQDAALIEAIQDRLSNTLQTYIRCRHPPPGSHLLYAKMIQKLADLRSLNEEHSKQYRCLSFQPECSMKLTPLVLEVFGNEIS
Chain of Peroxisome proliferator-activated receptor delta (Homo sapiens) (Q03181 whole entry, looked up): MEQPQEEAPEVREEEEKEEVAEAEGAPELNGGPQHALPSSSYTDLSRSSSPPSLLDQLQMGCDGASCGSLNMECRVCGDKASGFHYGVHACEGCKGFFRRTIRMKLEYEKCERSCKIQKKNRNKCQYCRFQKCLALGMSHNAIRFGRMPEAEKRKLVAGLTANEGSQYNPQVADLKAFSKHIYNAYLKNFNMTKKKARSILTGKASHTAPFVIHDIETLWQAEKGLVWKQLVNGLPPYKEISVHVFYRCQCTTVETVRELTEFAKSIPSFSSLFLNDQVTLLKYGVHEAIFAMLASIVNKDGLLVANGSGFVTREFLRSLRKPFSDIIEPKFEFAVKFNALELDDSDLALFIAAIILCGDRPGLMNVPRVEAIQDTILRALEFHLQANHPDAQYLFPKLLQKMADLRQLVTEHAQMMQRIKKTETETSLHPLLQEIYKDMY
Chain of Bile acid receptor (Homo sapiens) (Q96RI1 whole entry, looked up): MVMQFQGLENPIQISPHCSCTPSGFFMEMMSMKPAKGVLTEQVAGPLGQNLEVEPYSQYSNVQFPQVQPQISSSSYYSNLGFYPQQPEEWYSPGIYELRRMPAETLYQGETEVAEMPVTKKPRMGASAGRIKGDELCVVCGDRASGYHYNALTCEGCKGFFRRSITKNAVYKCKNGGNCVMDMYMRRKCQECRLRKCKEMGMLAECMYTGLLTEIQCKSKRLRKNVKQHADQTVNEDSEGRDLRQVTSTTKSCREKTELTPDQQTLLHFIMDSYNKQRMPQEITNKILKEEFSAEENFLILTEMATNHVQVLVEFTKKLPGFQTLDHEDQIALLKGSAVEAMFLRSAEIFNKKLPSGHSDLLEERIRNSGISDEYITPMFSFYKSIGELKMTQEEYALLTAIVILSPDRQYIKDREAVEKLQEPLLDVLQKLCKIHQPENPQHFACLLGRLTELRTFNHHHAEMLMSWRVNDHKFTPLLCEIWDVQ

| Structure (SMILES) | Potency [1] | outcome [2] | outcome [3] | Potency [4] | Potency [5] | outcome [6] | outcome [7] | outcome [8] | outcome [9] | outcome [10] | Potency [11] | outcome [12] | outcome [13] | outcome [14] | outcome [15] | outcome [16] | outcome [17] | outcome [18] | outcome [19] | outcome [20] |
| --- | --- | --- | --- | --- | --- | --- | --- | --- | --- | --- | --- | --- | --- | --- | --- | --- | --- | --- | --- | --- |
| Cn1cc(-c2ccccc2)c(=O)c(-c2cccc(C(F)(F)F)c2)c1 | inactive | inactive | inactive | inactive | inactive | inactive | inactive | inactive | inactive | inactive | inactive | inactive | inactive | inactive | – | – | – | – | – | – |
| C1CN2CCN1CC2 | inactive | inactive | inactive | inactive | inactive | inactive | inactive | inactive | – | inactive | – | inactive | inactive | inactive | inactive | inactive | inactive | – | – | – |
| O=C(O)c1ccccn1 | inactive | inactive | inactive | – | inactive | inactive | inactive | inactive | – | inactive | – | inactive | – | inactive | inactive | – | – | inactive | – | – |
| COc1ccc2c3c1O[C@H]1[C@@H](O)C=C[C@H]4[C@@H](C2)N(C)CC[C@@]341 | inactive | inactive | inactive | – | 26.9 µM (active) | inactive | inactive | inactive | inactive | inactive | 42.6 µM (active) | inactive | inactive | inactive | inactive | inactive | inactive | inactive | inactive | inactive |
| O=c1[nH]c(=O)[nH]c(=O)[nH]1 | inactive | inactive | inactive | – | inactive | inactive | inactive | inactive | inactive | inactive | inactive | inactive | inactive | inactive | inactive | inactive | inactive | inactive | – | – |
| CN(C)[C@@H]1C(=O)C(C(N)=O)=C(O)[C@@]2(O)C(=O)C3=C(O)c4c(O)cccc4[C@@](C)(O)[C@H]3C[C@@H]12 | inactive | inactive | inactive | – | – | inactive | inactive | inactive | inactive | inactive | inactive | inactive | inactive | – | inactive | – | – | inactive | – | inactive |
| O=S(=O)(c1ccc(O)cc1)c1ccc(O)cc1 | inactive | inactive | inactive | – | inactive | inactive | inactive | inactive | inactive | inactive | inactive | inactive | inactive | inactive | inactive | inactive | inactive | inactive | inactive | inactive |
| C1CC2OC2CC1C1CO1 (stereo not given) | inactive | inactive | inactive | – | inactive | inactive | inactive | inactive | inactive | inactive | inactive | inactive | – | inactive | inactive | inactive | inactive | inactive | inactive | inactive |
| CCN(CC)CCO | inactive | inactive | inactive | inactive | inactive | inactive | inactive | inactive | inactive | inactive | inactive | inactive | – | inactive | – | – | – | – | – | – |
| Cc1ccc([N+](=O)[O-])cc1C | inactive | inactive | inactive | inactive | inactive | inactive | inactive | inactive | inactive | inactive | inactive | inactive | inactive | inactive | – | inactive | inactive | – | inactive | inactive |
| CC(Br)C(=O)O (stereo not given) | inactive | inactive | inactive | – | inactive | inactive | inactive | inactive | inactive | inactive | inactive | inactive | – | inactive | inactive | inactive | inactive | inactive | – | – |
| O=Cc1cccc(Oc2ccccc2)c1 | inactive | inactive | inactive | – | inactive | inactive | inactive | inactive | inactive | inactive | inactive | inactive | – | inactive | inactive | inactive | inactive | inactive | – | – |
| COCCl | inactive | inactive | inactive | – | inactive | inactive | inactive | inactive | inactive | inactive | inactive | inactive | inactive | inactive | inactive | inactive | inactive | inactive | inactive | inactive |
| NCC(O)c1ccc(O)cc1 (stereo not given) | inactive | inactive | inactive | – | inactive | inactive | inactive | inactive | – | inactive | – | inactive | – | inactive | inactive | inactive | inactive | inactive | – | – |
| Cc1[nH]c(=O)n(C(C)(C)C)c(=O)c1Cl | inactive | inactive | inactive | – | inactive | inactive | inactive | inactive | – | inactive | – | inactive | inactive | inactive | – | – | – | inactive | inactive | inactive |
| CC(C)NC(=O)N1CC(=O)N(c2cc(Cl)cc(Cl)c2)C1=O | 4.86 µM (active) and 15.4 µM (active) | inactive | inactive | – | inactive | inactive | inactive | inactive | inactive | inactive | inactive | inactive | inactive | inactive | – | – | – | inactive | – | – |
| Cc1ccc(N)cc1N | 21.1 µM (active) and 27.3 µM (active) | inactive | inactive | – | inactive | inactive | inactive | inactive | inactive | inactive | inactive | inactive | – | inactive | – | inactive | inactive | inactive | inactive | inactive |
| Oc1ccccc1Cl | inactive | inactive | inactive | – | inactive | inactive | inactive | inactive | inactive | inactive | inactive | inactive | inactive | inactive | – | inactive | inactive | inactive | – | – |
